Columns and labels:
Experiment in all cases: log2 ratio of Biotin-Ahx-Ub-VS probe labelling (fragment/DMSO); higher = less target engagement (more negative = stronger competition), active = hit call of the paper (q ≤ 0.05, log2 ratio ≤ -1)
Settings in all cases: compound concentration: 200 uM; treatment time: 3 h
USP42 = target: T1, USP42 (UniProt Q9H9J4)
T1 sequence (whole entry): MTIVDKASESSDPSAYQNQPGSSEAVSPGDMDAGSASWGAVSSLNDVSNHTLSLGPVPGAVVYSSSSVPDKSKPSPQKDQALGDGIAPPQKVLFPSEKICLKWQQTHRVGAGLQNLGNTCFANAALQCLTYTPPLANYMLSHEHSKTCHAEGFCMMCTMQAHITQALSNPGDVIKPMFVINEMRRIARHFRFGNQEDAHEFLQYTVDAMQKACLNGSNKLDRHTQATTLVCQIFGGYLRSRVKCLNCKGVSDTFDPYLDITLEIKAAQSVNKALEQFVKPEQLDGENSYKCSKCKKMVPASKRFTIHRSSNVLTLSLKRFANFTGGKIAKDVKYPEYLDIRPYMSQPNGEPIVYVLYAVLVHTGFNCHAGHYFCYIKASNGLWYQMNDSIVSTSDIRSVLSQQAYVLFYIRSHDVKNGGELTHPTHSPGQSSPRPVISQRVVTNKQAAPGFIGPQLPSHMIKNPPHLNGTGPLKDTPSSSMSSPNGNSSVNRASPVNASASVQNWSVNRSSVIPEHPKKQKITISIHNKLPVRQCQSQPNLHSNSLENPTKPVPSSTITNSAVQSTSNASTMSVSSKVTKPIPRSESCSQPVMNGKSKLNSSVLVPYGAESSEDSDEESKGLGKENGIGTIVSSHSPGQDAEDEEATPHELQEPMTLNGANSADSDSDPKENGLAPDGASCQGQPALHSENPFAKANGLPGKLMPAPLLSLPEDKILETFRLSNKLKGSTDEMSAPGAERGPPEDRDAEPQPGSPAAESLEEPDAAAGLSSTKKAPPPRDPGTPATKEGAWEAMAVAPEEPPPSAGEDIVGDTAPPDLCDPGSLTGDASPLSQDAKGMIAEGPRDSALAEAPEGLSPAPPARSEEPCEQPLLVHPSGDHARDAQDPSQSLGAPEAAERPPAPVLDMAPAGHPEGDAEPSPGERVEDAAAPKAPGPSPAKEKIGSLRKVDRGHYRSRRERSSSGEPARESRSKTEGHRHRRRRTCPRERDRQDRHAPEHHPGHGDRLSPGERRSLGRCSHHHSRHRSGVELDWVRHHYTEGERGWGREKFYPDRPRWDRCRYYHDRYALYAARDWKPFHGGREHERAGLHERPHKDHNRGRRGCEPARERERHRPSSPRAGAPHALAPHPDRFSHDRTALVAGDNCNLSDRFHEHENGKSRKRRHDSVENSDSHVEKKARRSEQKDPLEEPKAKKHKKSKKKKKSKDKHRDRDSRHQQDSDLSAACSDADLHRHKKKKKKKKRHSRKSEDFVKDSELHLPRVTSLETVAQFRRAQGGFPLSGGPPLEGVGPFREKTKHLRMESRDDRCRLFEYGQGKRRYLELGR
Procedure, shortened: (§1)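 HEK293T lysate, 495 µg per sample in Tris/CHAPS/IGEPAL buffer with protease inhibitors, was treated in triplicate with fragment at 200 µM or vehicle for 3 h and then with Biotin-Ahx-Ub-VS at 0.5 µM final for 1 h. Labelled DUBs were NeutrAvidin-enriched, digested with LysC and trypsin, and run by diaPASEF LC-MS/MS. Spectronaut label-free quantities were global-median-normalised, and values are average log2 fragment/vehicle ratios by unpaired t-test on proteins with ≥2 unique peptides.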

USP46 = USP46 (UniProt P62068)
Chain of USP46 (P62068 whole entry): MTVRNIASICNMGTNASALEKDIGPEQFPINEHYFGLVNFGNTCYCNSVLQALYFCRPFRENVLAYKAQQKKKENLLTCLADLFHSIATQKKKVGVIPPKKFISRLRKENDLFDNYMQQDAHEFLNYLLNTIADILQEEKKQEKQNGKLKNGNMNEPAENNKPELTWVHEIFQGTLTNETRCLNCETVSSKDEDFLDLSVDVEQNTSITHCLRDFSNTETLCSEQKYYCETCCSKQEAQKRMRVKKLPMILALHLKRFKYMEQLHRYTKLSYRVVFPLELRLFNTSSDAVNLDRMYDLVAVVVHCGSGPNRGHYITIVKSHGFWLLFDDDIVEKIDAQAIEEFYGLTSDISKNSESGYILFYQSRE
Procedure, shortened: as §1

USP47 = target: T2, USP47 (UniProt Q96K76)
T2 sequence (whole entry): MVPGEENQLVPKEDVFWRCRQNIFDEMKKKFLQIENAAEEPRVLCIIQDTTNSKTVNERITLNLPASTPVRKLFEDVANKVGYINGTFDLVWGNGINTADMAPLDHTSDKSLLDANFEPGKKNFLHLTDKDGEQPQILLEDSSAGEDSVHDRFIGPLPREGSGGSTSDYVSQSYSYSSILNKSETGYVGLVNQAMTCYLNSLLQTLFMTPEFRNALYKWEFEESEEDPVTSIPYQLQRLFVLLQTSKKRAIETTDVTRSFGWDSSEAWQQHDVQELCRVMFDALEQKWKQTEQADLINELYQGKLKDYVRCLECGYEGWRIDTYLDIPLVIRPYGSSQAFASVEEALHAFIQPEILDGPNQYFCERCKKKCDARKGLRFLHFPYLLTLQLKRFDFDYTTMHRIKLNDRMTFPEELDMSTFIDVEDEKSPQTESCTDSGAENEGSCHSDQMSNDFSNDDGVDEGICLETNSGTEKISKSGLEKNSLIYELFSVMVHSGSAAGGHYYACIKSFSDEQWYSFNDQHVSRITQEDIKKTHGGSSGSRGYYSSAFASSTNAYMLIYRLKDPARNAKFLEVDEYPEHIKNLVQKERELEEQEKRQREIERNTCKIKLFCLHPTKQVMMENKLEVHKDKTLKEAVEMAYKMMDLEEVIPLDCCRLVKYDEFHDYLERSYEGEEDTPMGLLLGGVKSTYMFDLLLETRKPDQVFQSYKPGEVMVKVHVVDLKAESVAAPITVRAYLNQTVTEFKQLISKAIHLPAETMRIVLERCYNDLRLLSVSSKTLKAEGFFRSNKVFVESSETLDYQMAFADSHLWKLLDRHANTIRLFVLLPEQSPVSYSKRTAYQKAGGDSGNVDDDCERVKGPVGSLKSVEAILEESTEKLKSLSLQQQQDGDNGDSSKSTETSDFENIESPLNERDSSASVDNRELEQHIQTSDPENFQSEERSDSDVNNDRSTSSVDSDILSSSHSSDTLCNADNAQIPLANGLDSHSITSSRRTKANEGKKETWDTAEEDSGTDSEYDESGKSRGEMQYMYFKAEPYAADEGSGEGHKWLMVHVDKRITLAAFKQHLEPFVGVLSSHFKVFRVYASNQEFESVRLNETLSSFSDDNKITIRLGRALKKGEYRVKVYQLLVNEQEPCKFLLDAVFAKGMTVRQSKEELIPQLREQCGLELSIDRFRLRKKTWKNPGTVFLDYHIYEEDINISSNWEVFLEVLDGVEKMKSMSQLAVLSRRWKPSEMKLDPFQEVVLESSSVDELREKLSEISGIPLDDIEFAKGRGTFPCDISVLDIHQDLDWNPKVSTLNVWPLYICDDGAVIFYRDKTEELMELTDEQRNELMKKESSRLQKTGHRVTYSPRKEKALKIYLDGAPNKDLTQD
Procedure, shortened: as §1

USP48 = target: T3, USP48 (UniProt Q86UV5)
T3 sequence (whole entry): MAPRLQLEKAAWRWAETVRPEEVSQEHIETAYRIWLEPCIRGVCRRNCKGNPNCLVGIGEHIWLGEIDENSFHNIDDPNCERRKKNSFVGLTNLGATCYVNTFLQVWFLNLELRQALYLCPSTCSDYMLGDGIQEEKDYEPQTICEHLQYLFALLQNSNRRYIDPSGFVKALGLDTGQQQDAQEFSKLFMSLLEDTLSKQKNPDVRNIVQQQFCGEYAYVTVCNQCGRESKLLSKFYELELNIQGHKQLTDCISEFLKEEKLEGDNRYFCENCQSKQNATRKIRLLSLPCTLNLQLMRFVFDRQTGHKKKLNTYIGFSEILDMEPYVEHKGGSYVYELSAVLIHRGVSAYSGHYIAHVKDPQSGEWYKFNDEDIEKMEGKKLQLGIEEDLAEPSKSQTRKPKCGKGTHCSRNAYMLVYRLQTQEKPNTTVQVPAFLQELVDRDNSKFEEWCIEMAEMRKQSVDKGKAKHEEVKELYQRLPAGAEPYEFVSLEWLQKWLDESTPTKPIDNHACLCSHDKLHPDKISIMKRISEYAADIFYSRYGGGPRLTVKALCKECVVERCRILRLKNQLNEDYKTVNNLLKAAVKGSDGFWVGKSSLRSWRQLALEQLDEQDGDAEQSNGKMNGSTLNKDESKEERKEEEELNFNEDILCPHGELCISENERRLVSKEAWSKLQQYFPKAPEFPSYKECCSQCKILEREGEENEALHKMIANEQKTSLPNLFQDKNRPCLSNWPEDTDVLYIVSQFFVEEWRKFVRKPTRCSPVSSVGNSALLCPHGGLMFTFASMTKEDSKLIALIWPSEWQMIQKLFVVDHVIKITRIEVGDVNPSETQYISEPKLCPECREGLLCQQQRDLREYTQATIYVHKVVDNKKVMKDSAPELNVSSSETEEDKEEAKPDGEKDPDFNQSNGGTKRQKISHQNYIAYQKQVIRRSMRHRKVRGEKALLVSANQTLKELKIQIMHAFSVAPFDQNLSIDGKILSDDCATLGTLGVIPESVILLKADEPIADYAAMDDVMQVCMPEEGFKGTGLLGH
Procedure, shortened: as §1

USP5 = target: T4, USP5 (UniProt P45974)
T4 sequence (whole entry): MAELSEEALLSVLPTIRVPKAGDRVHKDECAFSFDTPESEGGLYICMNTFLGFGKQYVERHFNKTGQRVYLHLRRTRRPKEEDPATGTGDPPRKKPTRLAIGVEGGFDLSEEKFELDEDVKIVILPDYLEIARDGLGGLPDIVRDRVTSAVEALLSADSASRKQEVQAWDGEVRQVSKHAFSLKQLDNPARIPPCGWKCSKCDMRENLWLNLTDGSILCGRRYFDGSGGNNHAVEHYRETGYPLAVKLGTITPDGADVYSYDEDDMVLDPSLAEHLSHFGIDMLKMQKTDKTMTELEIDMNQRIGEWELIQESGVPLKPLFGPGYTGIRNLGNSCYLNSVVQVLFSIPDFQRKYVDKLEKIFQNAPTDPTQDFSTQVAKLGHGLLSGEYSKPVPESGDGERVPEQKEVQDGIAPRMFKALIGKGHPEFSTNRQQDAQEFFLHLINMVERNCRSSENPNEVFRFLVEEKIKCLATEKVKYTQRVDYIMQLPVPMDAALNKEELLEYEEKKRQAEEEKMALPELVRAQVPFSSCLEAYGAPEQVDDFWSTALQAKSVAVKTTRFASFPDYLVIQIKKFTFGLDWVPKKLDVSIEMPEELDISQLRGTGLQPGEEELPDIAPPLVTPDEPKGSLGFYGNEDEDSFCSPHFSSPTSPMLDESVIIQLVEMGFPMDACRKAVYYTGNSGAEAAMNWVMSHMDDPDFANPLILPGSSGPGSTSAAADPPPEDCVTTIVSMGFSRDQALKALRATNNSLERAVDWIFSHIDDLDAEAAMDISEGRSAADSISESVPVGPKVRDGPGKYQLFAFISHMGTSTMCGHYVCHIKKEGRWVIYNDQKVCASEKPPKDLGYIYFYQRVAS
Procedure, shortened: as §1

USP54 = USP54 (UniProt Q70EL1)
Chain of USP54 (Q70EL1 whole entry): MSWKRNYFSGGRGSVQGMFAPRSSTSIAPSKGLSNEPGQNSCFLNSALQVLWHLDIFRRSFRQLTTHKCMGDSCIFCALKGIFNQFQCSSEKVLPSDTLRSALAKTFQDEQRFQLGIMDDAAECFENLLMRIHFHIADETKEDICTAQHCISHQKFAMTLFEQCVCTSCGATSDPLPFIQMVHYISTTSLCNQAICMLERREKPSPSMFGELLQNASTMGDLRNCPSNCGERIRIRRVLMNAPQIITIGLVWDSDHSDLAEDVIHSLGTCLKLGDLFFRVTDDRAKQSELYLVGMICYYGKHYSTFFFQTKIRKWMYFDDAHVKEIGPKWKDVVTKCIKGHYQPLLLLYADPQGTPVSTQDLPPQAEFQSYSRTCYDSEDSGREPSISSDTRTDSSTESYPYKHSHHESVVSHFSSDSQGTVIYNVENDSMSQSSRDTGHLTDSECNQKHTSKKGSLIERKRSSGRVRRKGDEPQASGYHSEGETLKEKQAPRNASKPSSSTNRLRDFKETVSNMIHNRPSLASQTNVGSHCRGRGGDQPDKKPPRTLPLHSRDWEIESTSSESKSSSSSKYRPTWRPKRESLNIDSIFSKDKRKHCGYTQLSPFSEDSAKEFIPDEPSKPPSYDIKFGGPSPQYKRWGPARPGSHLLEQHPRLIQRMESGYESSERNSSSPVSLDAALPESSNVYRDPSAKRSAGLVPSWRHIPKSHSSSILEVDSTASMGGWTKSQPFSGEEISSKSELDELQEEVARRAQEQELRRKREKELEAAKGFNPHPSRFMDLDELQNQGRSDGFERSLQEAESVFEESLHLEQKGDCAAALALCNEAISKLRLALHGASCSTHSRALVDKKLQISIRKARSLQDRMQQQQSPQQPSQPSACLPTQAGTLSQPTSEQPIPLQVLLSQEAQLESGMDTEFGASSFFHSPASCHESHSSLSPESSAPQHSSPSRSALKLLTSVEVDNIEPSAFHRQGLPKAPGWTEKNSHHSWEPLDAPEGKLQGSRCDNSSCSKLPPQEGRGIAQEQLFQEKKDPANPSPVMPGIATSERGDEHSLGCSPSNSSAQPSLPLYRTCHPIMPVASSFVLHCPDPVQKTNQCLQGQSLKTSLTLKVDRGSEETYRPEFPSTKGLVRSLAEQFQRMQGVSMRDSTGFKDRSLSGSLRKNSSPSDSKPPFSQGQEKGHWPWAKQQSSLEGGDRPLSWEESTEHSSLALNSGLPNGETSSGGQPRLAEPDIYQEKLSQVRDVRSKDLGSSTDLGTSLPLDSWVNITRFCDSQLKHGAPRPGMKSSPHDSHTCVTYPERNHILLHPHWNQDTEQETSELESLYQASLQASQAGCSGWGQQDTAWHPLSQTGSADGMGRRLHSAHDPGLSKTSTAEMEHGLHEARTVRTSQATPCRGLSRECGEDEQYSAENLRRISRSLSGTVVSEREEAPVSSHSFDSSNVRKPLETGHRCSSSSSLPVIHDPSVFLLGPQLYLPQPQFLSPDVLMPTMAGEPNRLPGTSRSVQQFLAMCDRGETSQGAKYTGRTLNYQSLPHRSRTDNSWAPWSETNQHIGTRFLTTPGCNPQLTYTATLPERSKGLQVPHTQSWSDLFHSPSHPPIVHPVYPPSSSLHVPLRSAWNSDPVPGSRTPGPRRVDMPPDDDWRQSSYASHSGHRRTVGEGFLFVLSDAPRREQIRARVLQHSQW
Procedure, shortened: as §1

USP7 = USP7 (UniProt Q93009)
Procedure, shortened: as §1

USP8 = target: T5, USP8 (UniProt P40818)
T5 sequence (whole entry): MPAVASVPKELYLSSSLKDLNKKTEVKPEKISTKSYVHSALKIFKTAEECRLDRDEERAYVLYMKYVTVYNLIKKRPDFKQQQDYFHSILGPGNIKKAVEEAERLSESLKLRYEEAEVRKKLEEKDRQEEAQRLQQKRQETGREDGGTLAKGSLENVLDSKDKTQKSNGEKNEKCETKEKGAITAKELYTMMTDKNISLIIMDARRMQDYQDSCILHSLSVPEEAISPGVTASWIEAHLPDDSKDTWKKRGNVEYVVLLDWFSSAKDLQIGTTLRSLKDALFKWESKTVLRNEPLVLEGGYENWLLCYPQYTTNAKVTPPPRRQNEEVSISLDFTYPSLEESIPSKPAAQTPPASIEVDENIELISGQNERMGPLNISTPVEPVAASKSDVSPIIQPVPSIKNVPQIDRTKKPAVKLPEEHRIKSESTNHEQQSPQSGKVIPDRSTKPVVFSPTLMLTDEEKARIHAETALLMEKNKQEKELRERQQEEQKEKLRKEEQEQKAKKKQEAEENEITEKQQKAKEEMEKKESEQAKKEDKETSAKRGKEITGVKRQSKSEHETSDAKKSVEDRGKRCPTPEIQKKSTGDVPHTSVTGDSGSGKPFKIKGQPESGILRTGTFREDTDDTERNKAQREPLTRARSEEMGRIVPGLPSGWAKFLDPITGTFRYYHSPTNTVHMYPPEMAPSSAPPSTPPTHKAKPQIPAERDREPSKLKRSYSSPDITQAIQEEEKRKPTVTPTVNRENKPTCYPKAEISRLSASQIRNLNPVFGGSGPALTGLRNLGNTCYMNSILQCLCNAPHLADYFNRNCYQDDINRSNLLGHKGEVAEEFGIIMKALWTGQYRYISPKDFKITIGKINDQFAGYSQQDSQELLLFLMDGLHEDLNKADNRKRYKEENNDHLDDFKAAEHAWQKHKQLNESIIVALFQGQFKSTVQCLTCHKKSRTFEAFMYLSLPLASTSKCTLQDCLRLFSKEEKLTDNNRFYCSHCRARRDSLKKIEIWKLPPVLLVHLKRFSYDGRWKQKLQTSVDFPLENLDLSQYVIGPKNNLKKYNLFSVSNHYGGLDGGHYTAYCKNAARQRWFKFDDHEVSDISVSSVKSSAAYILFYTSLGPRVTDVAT
Procedure, shortened: as §1

USP9X = USP9X (UniProt Q93008)
Chain of USP9X (Q93008 whole entry): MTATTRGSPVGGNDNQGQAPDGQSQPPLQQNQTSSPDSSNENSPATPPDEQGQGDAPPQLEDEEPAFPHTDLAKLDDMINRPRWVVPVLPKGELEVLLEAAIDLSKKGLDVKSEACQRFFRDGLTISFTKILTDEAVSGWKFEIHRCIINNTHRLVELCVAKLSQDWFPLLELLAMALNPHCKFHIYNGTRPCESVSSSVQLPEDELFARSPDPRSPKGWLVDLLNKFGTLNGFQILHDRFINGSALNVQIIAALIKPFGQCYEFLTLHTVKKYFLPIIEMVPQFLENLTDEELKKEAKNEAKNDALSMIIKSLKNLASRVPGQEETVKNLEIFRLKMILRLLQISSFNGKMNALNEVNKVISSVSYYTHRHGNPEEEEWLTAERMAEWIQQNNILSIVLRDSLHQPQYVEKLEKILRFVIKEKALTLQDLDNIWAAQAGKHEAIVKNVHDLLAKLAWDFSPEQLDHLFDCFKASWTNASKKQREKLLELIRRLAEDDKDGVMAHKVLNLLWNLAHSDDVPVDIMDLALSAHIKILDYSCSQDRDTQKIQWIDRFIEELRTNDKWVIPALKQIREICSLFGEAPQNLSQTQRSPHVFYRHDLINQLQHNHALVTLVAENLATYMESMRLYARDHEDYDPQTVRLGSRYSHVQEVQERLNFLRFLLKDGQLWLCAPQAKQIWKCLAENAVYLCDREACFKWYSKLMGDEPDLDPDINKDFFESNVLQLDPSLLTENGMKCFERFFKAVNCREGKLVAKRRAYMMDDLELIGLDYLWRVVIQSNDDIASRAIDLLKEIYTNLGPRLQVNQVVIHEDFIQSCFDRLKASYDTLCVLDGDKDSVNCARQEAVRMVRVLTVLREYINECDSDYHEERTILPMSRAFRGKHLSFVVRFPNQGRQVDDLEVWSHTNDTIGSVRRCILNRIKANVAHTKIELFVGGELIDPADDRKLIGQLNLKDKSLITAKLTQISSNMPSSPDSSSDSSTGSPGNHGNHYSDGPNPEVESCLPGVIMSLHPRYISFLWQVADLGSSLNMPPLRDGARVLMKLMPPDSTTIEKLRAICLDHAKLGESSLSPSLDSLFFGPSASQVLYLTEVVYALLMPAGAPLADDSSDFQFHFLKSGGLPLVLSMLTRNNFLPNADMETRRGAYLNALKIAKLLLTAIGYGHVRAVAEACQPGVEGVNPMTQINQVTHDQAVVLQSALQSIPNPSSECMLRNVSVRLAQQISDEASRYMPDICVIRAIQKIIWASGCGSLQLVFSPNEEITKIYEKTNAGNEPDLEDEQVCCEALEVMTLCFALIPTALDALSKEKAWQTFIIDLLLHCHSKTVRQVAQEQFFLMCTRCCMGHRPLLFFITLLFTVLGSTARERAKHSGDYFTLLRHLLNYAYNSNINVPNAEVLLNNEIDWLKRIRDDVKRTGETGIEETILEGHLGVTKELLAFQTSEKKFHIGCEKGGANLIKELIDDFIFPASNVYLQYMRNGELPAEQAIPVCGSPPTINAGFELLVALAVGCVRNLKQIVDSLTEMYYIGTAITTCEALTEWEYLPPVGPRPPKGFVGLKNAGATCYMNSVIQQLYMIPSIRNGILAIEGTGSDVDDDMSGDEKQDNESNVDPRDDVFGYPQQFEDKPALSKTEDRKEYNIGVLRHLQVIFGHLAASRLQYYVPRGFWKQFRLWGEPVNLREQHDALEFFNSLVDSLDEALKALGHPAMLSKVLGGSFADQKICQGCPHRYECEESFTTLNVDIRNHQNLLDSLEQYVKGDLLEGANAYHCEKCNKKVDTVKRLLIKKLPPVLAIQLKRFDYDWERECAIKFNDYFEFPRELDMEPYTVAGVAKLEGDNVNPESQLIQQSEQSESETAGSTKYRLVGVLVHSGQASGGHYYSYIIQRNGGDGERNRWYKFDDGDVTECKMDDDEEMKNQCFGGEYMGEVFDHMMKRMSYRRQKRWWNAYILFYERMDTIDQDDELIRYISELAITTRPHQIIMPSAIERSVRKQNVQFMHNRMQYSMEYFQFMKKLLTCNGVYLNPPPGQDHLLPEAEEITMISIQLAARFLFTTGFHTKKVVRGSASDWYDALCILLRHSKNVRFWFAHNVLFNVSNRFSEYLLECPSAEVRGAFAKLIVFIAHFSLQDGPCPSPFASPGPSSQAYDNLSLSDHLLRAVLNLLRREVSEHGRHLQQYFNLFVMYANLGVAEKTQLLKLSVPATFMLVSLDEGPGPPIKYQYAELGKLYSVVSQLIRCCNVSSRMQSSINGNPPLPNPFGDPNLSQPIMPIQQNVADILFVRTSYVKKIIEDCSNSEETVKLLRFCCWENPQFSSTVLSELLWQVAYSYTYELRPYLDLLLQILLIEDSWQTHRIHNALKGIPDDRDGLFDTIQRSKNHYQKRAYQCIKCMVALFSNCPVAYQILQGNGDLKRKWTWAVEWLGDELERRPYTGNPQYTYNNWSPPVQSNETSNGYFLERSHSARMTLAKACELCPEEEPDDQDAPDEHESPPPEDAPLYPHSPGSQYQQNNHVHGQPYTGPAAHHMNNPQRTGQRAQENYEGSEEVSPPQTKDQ
Procedure, shortened: as §1

UniProt O00487 = target: UniProt O00487
Chain of UniProt O00487 (O00487 whole entry): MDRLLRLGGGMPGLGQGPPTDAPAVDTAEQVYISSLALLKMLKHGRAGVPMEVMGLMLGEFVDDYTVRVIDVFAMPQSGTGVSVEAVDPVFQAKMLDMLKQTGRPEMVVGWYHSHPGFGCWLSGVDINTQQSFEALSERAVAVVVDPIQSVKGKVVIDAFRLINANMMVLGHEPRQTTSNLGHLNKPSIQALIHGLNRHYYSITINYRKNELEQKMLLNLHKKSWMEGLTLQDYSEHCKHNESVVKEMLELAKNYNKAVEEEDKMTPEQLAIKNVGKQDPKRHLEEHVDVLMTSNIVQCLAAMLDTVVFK
Procedure, shortened: as §1

Measured: log2 ratio of Biotin-Ahx-Ub-VS probe labelling

Cc1ccc(CC(CO)CNC(=O)CCl)cc1 (stereo not given)
inactive: USP42 -0.0167 | USP46 -0.000866 | USP47 -0.102 | USP48 -0.405 | USP5 -0.182 | USP54 0.455 | USP7 -0.381 | USP8 -0.322 | USP9X -0.363 | UniProt O00487 -0.242
